Assay results taken from publication PMC5700166.

Columns and labels:
Test in all cases: protein-binding microarray (PBM); PBM: ~300 nM protein, 6 mM HEPES pH 7.8, 80 mM KCl, 0.5 mM EDTA, 0.5 mM EGTA, 6% glycerol, 35 ng/ul poly-dIdC, 1% milk, 1 h, room temperature; Ap Aiptasia and Nv Nematostella (sea anemones) / Co Capsaspora / Aq Amphimedon (sponge) / Dm Drosophila / Hu human; RHD is the Rel homology domain; high values mean tight binding
Conditions in all cases: dsDNA, one strand shown
GST-Ap-NF-kB RHD = biological target: T1, GST-Ap-NF-kB RHD (Exaiptasia pallida (Aiptasia), UniProt A0A913YAJ5 2-422)
T1 sequence: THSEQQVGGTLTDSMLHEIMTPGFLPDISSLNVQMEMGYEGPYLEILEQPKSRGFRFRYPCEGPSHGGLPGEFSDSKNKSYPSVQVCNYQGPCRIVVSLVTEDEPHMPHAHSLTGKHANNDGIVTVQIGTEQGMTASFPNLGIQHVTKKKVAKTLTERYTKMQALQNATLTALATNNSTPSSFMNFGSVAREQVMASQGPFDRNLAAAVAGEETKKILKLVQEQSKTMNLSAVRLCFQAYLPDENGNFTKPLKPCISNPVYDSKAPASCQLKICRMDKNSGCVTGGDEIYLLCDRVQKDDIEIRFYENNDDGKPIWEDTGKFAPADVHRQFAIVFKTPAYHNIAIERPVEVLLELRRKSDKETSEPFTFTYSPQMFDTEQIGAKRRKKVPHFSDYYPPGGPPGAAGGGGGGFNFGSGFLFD

[1] = biological target: T2, GST-Nv-NF-kB (Cys allele) (Nematostella vectensis, UniProt E5G601 2-411)
T2 sequence: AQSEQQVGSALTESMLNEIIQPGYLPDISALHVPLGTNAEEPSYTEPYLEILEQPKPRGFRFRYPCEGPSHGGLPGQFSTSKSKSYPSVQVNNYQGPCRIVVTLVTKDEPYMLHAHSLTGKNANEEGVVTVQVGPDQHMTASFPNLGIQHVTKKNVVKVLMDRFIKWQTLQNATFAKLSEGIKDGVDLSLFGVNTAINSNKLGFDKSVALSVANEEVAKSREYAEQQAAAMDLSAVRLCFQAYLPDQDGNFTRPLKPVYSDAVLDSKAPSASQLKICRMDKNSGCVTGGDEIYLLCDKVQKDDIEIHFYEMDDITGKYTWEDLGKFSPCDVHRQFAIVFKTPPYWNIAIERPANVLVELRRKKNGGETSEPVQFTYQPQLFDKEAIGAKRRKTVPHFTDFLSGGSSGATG

GST-Co-NF-kB = biological target: T3, GST-Co-NF-kB (Capsaspora owczarzaki, UniProt F1ARL5 200-546)
T3 sequence: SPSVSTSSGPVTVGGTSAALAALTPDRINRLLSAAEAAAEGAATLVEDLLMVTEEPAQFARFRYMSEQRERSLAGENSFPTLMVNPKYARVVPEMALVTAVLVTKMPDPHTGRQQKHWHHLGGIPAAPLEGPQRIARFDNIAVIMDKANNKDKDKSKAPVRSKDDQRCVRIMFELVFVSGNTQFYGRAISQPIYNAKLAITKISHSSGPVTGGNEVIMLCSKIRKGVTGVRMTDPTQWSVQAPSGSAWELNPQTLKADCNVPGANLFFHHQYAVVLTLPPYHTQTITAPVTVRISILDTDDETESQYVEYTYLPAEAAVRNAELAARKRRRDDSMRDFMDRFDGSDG

GST-Dm-Relish = biological target: T4, GST-Dm-Relish (Drosophila melanogaster, UniProt Q94527 99-473)
T4 sequence: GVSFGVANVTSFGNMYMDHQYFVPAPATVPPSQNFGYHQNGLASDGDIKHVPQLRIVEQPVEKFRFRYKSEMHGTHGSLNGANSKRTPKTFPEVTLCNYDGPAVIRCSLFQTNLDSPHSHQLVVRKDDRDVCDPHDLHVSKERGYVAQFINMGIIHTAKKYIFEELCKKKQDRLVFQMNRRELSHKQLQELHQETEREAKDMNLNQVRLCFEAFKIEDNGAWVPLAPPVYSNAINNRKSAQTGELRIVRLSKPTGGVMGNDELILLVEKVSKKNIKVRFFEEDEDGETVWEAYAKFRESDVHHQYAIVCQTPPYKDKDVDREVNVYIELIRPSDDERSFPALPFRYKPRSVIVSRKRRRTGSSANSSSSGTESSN

GST-Aq-NF-kB = biological target: T5, GST-Aq-NF-kB (Amphimedon queenslandica, UniProt A9Y5G7 2-389)
T5 sequence: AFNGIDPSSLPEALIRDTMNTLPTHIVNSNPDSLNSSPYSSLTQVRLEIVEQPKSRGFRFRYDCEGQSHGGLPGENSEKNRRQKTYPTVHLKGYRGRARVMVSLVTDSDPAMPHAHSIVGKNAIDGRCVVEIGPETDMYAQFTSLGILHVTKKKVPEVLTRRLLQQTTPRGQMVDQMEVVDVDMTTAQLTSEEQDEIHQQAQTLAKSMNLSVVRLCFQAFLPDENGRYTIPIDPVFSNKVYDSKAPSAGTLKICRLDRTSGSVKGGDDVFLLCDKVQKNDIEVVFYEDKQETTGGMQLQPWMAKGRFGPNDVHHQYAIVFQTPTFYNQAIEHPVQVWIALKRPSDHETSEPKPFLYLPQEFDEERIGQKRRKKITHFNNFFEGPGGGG

GST-Hu-p50 = GST-Hu-p50 (Homo sapiens, UniProt P19838 7-356)
Chain of GST-Hu-p50 (P19838 7-356): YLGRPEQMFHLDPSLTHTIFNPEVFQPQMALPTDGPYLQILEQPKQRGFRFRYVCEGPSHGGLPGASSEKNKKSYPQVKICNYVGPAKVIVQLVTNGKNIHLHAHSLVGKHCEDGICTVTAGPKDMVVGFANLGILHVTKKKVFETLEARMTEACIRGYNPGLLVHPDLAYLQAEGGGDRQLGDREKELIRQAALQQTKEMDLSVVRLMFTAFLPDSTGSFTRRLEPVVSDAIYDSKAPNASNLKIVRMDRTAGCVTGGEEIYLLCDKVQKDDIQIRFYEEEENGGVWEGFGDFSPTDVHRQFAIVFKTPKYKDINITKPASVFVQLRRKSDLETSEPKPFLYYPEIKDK

Sequence | binding signal (GST-Ap-NF-kB RHD) | binding signal [1] | binding signal (GST-Co-NF-kB) | binding signal (GST-Dm-Relish) | binding signal (GST-Aq-NF-kB) | binding signal (GST-Hu-p50)
CCGATTAACATCAGGGTAATTTATGATGTTAATCGGGTCTTGATTCGCTTGACGCTGCTG | 4.07 z-score | 6.3 z-score | 3.64 z-score | 3.68 z-score | 6.31 z-score | 4.9 z-score
CCGATTAACATCAGGAAAGCCCCTGATGTTAATCGGGTCTTGATTCGCTTGACGCTGCTG | 7.03 z-score | 9.89 z-score | 1.05 z-score | 8.43 z-score | 9.59 z-score | 6.88 z-score
CCGATTAACATCAAGGGAATTCCTGATGTTAATCGGGTCTTGATTCGCTTGACGCTGCTG | 7.9 z-score | 8.71 z-score | 3.76 z-score | 7.95 z-score | 8.11 z-score | 5.3 z-score
CCGATTAACATCAGAAAAATCCCTGATGTTAATCGGGTCTTGATTCGCTTGACGCTGCTG | 5.42 z-score | 6.84 z-score | 2.27 z-score | 9.03 z-score | 7.2 z-score | 5.46 z-score
CCGATTAACATCAGGGGGTTCACTGATGTTAATCGGGTCTTGATTCGCTTGACGCTGCTG | 5.94 z-score | 4.09 z-score | 2.91 z-score | 10.4 z-score | 5.84 z-score | 5.34 z-score
CCGATTAACATCACCCCGCCCCCTGATGTTAATCGGGTCTTGATTCGCTTGACGCTGCTG | 4.32 z-score | 3.28 z-score | 3.91 z-score | 4.16 z-score | 4.28 z-score | 4.24 z-score
CCGATTAACATCAGGATGTCCCCTGATGTTAATCGGGTCTTGATTCGCTTGACGCTGCTG | 6.09 z-score | 4.93 z-score | 2.61 z-score | 5.89 z-score | 5.87 z-score | 4.51 z-score
CCGATTAACATCAGGAACTCCCCTGATGTTAATCGGGTCTTGATTCGCTTGACGCTGCTG | 8.99 z-score | 7.4 z-score | 3.87 z-score | 7.91 z-score | 8.17 z-score | 5.57 z-score
CCGATTAACATCAAGGGGGGAACTGATGTTAATCGGGTCTTGATTCGCTTGACGCTGCTG | 6.46 z-score | 5.69 z-score | 7.52 z-score | 3.7 z-score | 5.19 z-score | 5.52 z-score
CCGATTAACATCAAAATAGCCCCTGATGTTAATCGGGTCTTGATTCGCTTGACGCTGCTG | 5.32 z-score | 5.99 z-score | 1.88 z-score | 4.12 z-score | 5.87 z-score | 5.38 z-score
CCGATTAACATCAAACCTTCCCCTGATGTTAATCGGGTCTTGATTCGCTTGACGCTGCTG | 4.68 z-score | 5.62 z-score | 6.54 z-score | 3.12 z-score | 4.92 z-score | 4.13 z-score
